Drawing on PubChem BioAssay AID651724 (National Center for Advancing Translational Sciences (NCATS), 2012), this text covers activity change for 20 compounds.

In all, about 340,000 compounds went through this assay and about 1,700 (0.5%) were called active. Another 2% or so got no clear call; they are omitted. What follows is part of a selection rich in actives, with near analogues and random picks from the rest. Unmarked numbers belong to inactive results. No stated cut-off is given here; in the data, active means activity change below about -65%; inconclusive means mostly about -30% to -63%; inactive means weaker than that.
On the % scale 0 is the no-effect control and ±100 the full control effect.

The assay relates to CtBP / adenovirus E1A interaction (AlphaScreen). As to the kind of experiment: qHTS Assay for Inhibitors of the CtBP/E1A Interaction. Particulars: AlphaScreen GST-E1A/His-CtBP binding, 1536-well; hits give low values. The gist of the method:
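Protein mix (5X: 125 nM each GST-E1A, His-CtBP) was incubated with pinned compound 2 h at 37 deg C in dark, in 50 mM Tris pH 8.0 buffer with 300 mM NaCl. Glutathione donor and nickel acceptor beads followed; AlphaScreen signal read after 1 h.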
In the case of `COC(=O)[C@]12CCCCC=C1N(CCC1=CCCCC1)C(=O)[C@H](CC(=O)N1CCSCC1)C2`, the activity change was -7.56%.
Consider `COc1ccc(/C=N/NC(=O)c2ccncc2)cc1CN1CCCc2ccccc21`, for which the activity change is 13.2%.
`COc1cccc(-c2cnc3c(NC(C)=O)cc(-c4cc(F)ccc4OC)cn23)c1`: the activity change is -20.8%.
To `COc1ccc(C=C2CCC3C(CCCC34OCCO4)C2=O)cc1` (stereo not given) belongs -0.25%.
Under `C/C(=N\NC(=O)c1ccccc1F)c1ccccn1` stands -97.9% (active); under `O=C1c2ccccc2C(=O)N1CCCc1nc(-c2ccccc2)no1`, 5.59%.
To `OC(c1ccccc1)c1nc(/C=C/c2ccc(C(F)(F)F)cc2)cs1` (stereo not given) belongs 7.85%.
On to `COc1ccc(-c2ccc(CN3C(CC(C)C)C(=O)N(Cc4cn(CC5CCCCC5)nn4)CCS3(=O)=O)cc2)cc1` (stereo not given), for which the activity change was -0.831%.
Regarding `C[C@@H]1CN([C@@H](C)CO)C(=O)c2cc(Br)cnc2O[C@H]1CN(C)Cc1ccc(-c2ccccc2)cc1`, the activity change is -2.2%.
As to `CC(=O)Nc1cc(-c2cccc(CO)c2)cn2c(-c3cccc(C(F)(F)F)c3)cnc12`, the activity change was 3.79%.
Turning to `COCOc1cccc(CN2CCC(C)(Oc3ccc(SC)cc3)C2)c1` (stereo not given), the activity change is -22.6%.
With `Cc1nc2c(OCc3ccc(Cl)cc3Cl)cccn2c1N(C)CC1CC1`, the activity change is -25.5%.
For `CC(=NNC(=S)N1CCCCCC1)c1ccccn1`, the activity change is -89.7% (active).
Turning to `O=[N+]([O-])c1ccccc1S(=O)(=O)Nc1cccc2cccnc12`, the activity change is -78.7% (active).
As for `Cc1ccc(C(=O)N/C(=C\c2cccs2)C(=O)NCCc2ccccn2)cc1C`, the activity change is -19.9%.
In the case of `O=C(NCc1cccnc1)c1cc(C2CCCN(C(=O)CCCc3ccccc3)C2)on1` (stereo not given), the activity change is 0.406%.
With `O=c1nc2s/c(=C\c3ccco3)c(=O)n2nc1Cc1ccccc1`, the activity change is -81.2% (active).
Consider `O=Cc1cn(CCOc2ccc(F)cc2)c2ccccc12`, for which the activity change was 0%.
As for `CC(=O)Nc1cc(-c2ccccc2F)cn2c(-c3cccc(C(F)(F)F)c3)cnc12`, the activity change is -8.33%.
For the compound `CCCCCNC(=O)Cc1ccc(OC)cc1`, the activity change was 12.5%.
